Measured values as given in PubChem BioAssay (Tox21).
Active and inactive are the calls of the source. Where a call stands in place of a potency, no number is given. Calls come from the whole dose curve; as a rule, active = well fitted activation curve with a large enough effect in the repeat runs; inconclusive = weak or mixed curves; inactive = flat fitted curve, though single readings scatter.

Assay: Caspase-3/7 induction in CHO-K1 cells by small molecules, qHTS assay (AID 1346980); note: nearly all actives have a fitted effect of over 15% in size
Settings: CHO-K1 caspase-3/7 induction, Caspase-Glo luminescence, 17 h; series mostly up to 92.4 µM
Source text: National Center for Advancing Translational Sciences [NCATS]
NIH Chemical Genomics Center [NCGC]
U.S. Environmental Protection Agency [EPA]
National Institutes of Environmental Health Sciences [NIEHS]
National Toxicology Program [NTP]
Apoptosis is a process of programmed cell death and plays a central role in the development of multicellular organisms. It is a highly regulated process and induces cell death by activating caspases, which are the members of cysteine aspartic acid-specific protease (caspase) family. Caspases involved in apoptosis are classified by their mechanism of action as initiator caspases (caspase-2, -8, -9 and -10) and executioner caspases (caspase-3, -6, and -7). Inhibition of apoptosis results in number of cancers, autoimmune diseases, inflammatory diseases and viral infection. To identify small molecule compounds that induce apoptosis, a homogeneous, luminescent Caspase-Glo 3/7 assay was used. Wild type CHO-K1 cells were used to screen Tox21 libraries for identifying caspase-3/7 activity inducers.
CHO-K1 cells were dispensed at 1,500 per well in 5uL of culture medium into white solid bottom 1536-well plates (Corning Life Sciences, Corning, NY) using a Multidrop Combi (Thermo Scientific, Waltham, MA) dispenser. The assay plates were incubated at 37 C and 5% CO2 for 5hr, and then 23nL of compounds dissolved in DMSO and positive control were transferred using a Pintool station (Wako, San Diego, CA). The assay plates were incubated at 37C and 5% CO2 for 17hr. For caspase-3/7 activity read, 4uL of Caspase-Glo 3/7 reagent (Promega Corporation, Madison, WI) was added to each well of the assay plates using Flying Reagent Dispenser (FRD, Aurora Discovery, San Diego, CA) and incubated the assay plates at room temperature for 30min. The luminescence signal was quantified using a ViewLux plate reader (Perkin Elmer, Shelton, CT).
Potency is the fitted concentration of half-maximal effect.

| Structure (SMILES) | Potency |
| --- | --- |
| c1ccc2[nH]cnc2c1 | inactive |
| COCC(C)O (stereo not given) | inactive |
| CCCCCCCCCCCCOCC1CO1 (stereo not given) | inactive |
| Cc1cc(Cc2ccc(N)c(C)c2)ccc1N | inactive |
| C/C=C(C)/C=C/C=C(C)C | inactive |
| CC1(C)O[C@@H]2C[C@H]3[C@@H]4C[C@H](F)C5=CC(=O)CC[C@]5(C)[C@H]4[C@@H](O)C[C@]3(C)[C@]2(C(=O)CO)O1 | inactive |
| CCC(=O)O | inactive |
| Nc1c(S(=O)(=O)O)cc(Br)c2c1C(=O)c1ccccc1C2=O | inactive |
| CS(=O)(=O)Nc1ccc([N+](=O)[O-])cc1Oc1ccccc1 | inactive |
| CCCCCCCCC | inactive |
| CCOC(=O)C1OC1c1ccccc1 (stereo not given) | inactive |
| O=C(Oc1ccccc1)c1ccc(O)cc1 | inactive |
| CCCCC(CC)COC(=O)CCCCCCCC(=O)OCC(CC)CCCC (stereo not given) | inactive |
| Cn1c([N+](=O)[O-])cnc1COC(N)=O | inactive |
| C=C(C)C(=O)OCC(CC)(COC(=O)C(=C)C)COC(=O)C(=C)C | inactive |
| CC(C)n1c(/C=C/[C@@H](O)C[C@@H](O)CC(=O)O)c(-c2ccc(F)cc2)c2ccccc21 | inactive |
| CNC[C@H](O)[C@@H](O)[C@H](O)[C@H](O)CO | inactive |
| CCOC(=O)/C=C\C(=O)OCC | inactive |
| C=C(C)C(=O)OCCC[Si](OC)(OC)OC | inactive |
| Cc1ccc(N)c(S(=O)(=O)O)c1 | inactive |

| Structure (SMILES) | Potency |
| --- | --- |
| Cc1ccc(C)c(C)c1 | inactive |
| CCCCCCCCCC(=O)O | inactive |
| Nc1nc2ncc(CNc3ccc(C(=O)N[C@@H](CCC(=O)O)C(=O)O)cc3)nc2c(=O)[nH]1 | inactive |
| CC1COc2ccccc2N1C(=O)C(Cl)Cl (stereo not given) | inactive |
| C=CC(=O)OCCCCCCCC(C)C | inactive |
| Oc1c(Cl)cc(Cl)c(Cl)c1Cl | inactive |
| CCCCC(CC)COC(=O)/C=C\C(=O)OCC(CC)CCCC (stereo not given) | inactive |
| O=C(Cl)c1c(Cl)c(Cl)c(C(=O)Cl)c(Cl)c1Cl | inactive |
| O=S(=O)(O)CCS | inactive |
| O=[N+]([O-])C(CO)(CO)CO | inactive |
| c1ccc2ccccc2c1 | inactive |
| COC(=O)Nc1nc2ccc(Sc3ccccc3)cc2[nH]1 | 54.5 µM (active) |
| OCCOCCOCCOCCO | inactive |
| O=C1N=C(O)CN1/N=C/c1ccc(-c2ccc([N+](=O)[O-])cc2)o1 | inactive |
| O=c1c(-c2ccc(O)cc2)coc2cc(O)ccc12 | inactive |
| CCCCOCCOCCOC(=O)CCCCC(=O)OCCOCCOCCCC | inactive |
| CCCCC(CC)COC(C)=O (stereo not given) | inactive |
| CCCCCCOC(C)=O | inactive |
| CCCCOCCO | inactive |
| O=C1O[C@H](CO)[C@@H](O)[C@H](O)[C@H]1O | inactive |
